The nature of test [1]: compounds binding Alexa647 anti-His antibody – biochemical, small-molecule microarray, 635 nm fluorescence, artefact control for SMM control protein annotation, primary screen (AID 1128).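 Note: score merges feature fluorescence with signal-to-noise for each printed compound spot.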 To be noted: higher = more signal.
The test system of test [2] is Human papillomavirus type 1a E7 protein (residues 1-88). Put plainly: HPV1a E7 small-molecule binders, primary screen, biochemical, small-molecule microarray, residues 1-88, 635 nm (AID 1129). To be noted: small-molecule microarray binding, fluorescence 635 nm; higher = more signal.
Test [3] addresses Focal adhesion kinase 1 (Homo sapiens) (UniProt Q05397). Put plainly: PTK2 protein binding on printed compound slides – biochemical, small-molecule microarray, 635/667 nm fluorescence, BSA, DTT, primary screen (AID 1130).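 Note: composite of spot emission at 667 nm and signal to noise over triplicate slides.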 To be noted: 635 nm fluorescence, higher = more signal.
Test [4] deals with Fibrinogen (Alexa647-labelled). Kind of test: Alexa647-fibrinogen binding to printed small molecules – biochemical, small-molecule microarray, 635/667 nm fluorescence, artefact control for SMM control-protein annotation, profiling panel (AID 1131).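 Note: z-score merges 667 nm fluorescence with per-spot signal-to-noise over triplicate slides.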 As to conditions: fibrinogen-A647 binding fluorescence, higher = more signal.
Test [5] concerns the target Follistatin (Homo sapiens) (UniProt P19883). Kind of test: FST protein binding to printed compounds – biochemical, small-molecule microarray, 635/667 nm fluorescence, primary screen (AID 1132). As to conditions: 635 nm fluorescence, higher = more signal.
In test [6] the target is Fibroblast growth factor 2 (Homo sapiens) (UniProt P09038). Kind of test: basic fibroblast growth factor binding to printed compounds – biochemical, small-molecule microarray, 635/667 nm fluorescence, primary screen (AID 1133). As to conditions: FGF2, fluorescence 635/667, higher = more signal.
Chain of Fibroblast growth factor 2 (Homo sapiens) (P09038 whole entry, looked up): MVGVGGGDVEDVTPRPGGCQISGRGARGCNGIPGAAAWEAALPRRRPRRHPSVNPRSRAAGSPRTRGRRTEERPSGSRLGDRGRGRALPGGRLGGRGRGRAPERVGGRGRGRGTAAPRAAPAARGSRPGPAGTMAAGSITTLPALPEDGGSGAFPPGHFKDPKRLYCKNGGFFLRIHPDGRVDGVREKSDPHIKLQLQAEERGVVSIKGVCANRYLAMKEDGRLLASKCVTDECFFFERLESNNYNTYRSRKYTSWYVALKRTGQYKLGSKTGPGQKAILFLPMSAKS
The nature of test [7]: JC-1 mitochondrial potential readout, lung cancer cells – cell-based, A549, JC-1 fluorescence, basal, 24 h, 100 nL, profiling panel (AID 1138).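 Note: A549 lung adenocarcinoma cells under basal conditions with no added stimulus; test concentration not given here.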 As to conditions: higher = more signal.
The subject of test [8] is Lefty1. Kind of test: Lefty1 protein binding to printed compounds – biochemical, small-molecule microarray, 635/667 nm fluorescence, primary screen (AID 1139). To be noted: fluorescence 635/667, higher = more signal.
The subject of test [9] is wheat germ agglutinin (Triticum aestivum), Alexa647-labelled. Put plainly: Alexa647-WGA lectin binding to printed small molecules – biochemical, small-molecule microarray, 635/667 nm fluorescence, artefact control for SMM control-protein annotation, profiling panel (AID 1140).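 Note: score merges 667 nm feature emission with signal to noise over triplicate slides.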 To be noted: WGA-A647 binding, 635 nm fluorescence, higher = more signal.
The target of test [10] is Luciferin 4-monooxygenase (Photinus pyralis) (UniProt P08659). Put plainly: inhibition of purified Photinus pyralis luciferase – biochemical, luminescence, purified enzyme, 2006 set, primary screen (AID 1141).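 Note: cell-free assay with purified firefly luciferase at 100 ng per well in PBS; test concentration not given here.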 As to conditions: purified firefly luciferase, SteadyGlo luminescence, 30 min; higher = more signal, called active from +8 up or from −8 down.
Chain of Luciferin 4-monooxygenase (Photinus pyralis) (P08659 whole entry, looked up): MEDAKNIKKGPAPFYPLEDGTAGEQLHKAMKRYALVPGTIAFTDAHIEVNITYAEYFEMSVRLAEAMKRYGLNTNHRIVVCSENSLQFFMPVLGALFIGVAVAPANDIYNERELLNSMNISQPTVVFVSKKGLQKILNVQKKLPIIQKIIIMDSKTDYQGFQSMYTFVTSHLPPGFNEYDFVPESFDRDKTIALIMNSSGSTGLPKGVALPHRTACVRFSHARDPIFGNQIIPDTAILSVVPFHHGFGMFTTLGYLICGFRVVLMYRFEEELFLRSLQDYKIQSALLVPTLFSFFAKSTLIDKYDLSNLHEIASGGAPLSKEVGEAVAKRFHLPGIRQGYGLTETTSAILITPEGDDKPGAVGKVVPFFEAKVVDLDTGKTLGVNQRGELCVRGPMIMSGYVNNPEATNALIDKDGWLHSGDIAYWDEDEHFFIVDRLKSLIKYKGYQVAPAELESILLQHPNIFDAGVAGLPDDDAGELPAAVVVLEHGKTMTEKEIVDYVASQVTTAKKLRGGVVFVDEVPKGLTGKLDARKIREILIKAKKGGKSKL
Test [11] relates to Wnt5a (protein binding on small-molecule microarray). Kind of test: small molecules binding Wnt5a protein – biophysical, small-molecule microarray, 635/667 nm fluorescence, primary screen (AID 1142).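 Note: fluorescence read at 667 nm with signal to noise per printed feature.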 To be noted: 635 nm fluorescence, higher = more signal.
Test [12] in a line: ATP-based viability of Huh7 replicon cells – cell-based, CellTiter-Glo luminescence, basal, 48 h, cytotoxicity control for HCV replication inhibitor project, primary screen (AID 1143).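 Note: Huh7 hepatoma cells carrying a hepatitis C replication reporter with no stimulus; test concentration not given here.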 As to conditions: higher = more signal, called active from +8 up or from −8 down. (In antiviral work, replicon cells carry a viral genome segment that copies itself.)
Test [13] in a line: Pseudomonas biofilm growth suppression – PAO1 strain, BacTiter-Glo luminescence, LB-PBS, primary screen (AID 1144). To be noted: P. aeruginosa PAO1 biofilm, 12 h, higher = more signal.
The nature of test [14]: basal CRE-LacZ reporter activity in PC12 – cell-based, unstimulated, primary screen (AID 1145). To be noted: no forskolin, luminescence, 4.5 h, higher = more signal, called active from +8 up or from −8 down.
A short description of test [15]: forskolin-driven CRE-LacZ activity in PC12 – cell-based, CRE-LacZ reporter, forskolin-stimulated, primary screen (AID 1146).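 Note: PC12 cells with 6xCRE LacZ reporter stimulated by forskolin 10 µM; beta-galactosidase reporter signal reflecting CREB driven transcription.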 As to conditions: luminescence, 4.5 h, higher = more signal, called active from +8 up or from −8 down.
The target of test [16] is Streptavidin (Streptomyces avidinii) (UniProt P22629). Put plainly: compounds binding control protein streptavidin – biophysical, small-molecule microarray, 635/667 nm fluorescence, artefact control for SMM compound annotation, primary screen (AID 1147).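 Note: signal reflects streptavidin binding to arrayed compounds as a control protein.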 To be noted: higher = more signal.
Chain of Streptavidin (Streptomyces avidinii) (P22629 whole entry, looked up): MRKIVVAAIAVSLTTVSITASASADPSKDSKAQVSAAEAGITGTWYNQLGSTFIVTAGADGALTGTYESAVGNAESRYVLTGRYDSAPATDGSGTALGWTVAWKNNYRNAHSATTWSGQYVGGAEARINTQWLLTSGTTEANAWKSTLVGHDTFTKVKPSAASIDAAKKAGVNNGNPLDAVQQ
Test [17] in a line: probe aInhba binding on compound microarray – biochemical, small-molecule microarray, 635/667 nm fluorescence, primary screen (AID 1148).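 Note: score merges 667nm spot fluorescence with signal-to-noise for antibody binding to printed compounds.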 To be noted: higher = more signal.
Test [18] has as its target Torsin-1A (Homo sapiens) (UniProt O14656). Kind of test: TOR1A wild-type binding on microarray – cell lysate, small-molecule microarray, lysate, 635/667 nm, primary screen (AID 1149). To be noted: COS7 hTOR1A-WT lysate, 635 nm fluorescence, higher = more signal.
Test [19] has the same target. Kind of test: torsin A mutant lysate binding on microarrays – cell lysate, small-molecule microarray, COS7 lysate, 635/667 nm fluorescence, primary screen (AID 1150).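 Note: score pools 667 nm emission and signal to noise measuring lysate protein binding.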 As to conditions: COS7 hTOR1A mutant lysate, 635 nm fluorescence, higher = more signal.
Test [20] concerns Sonic hedgehog protein (Shh). Kind of test: Sonic hedgehog microarray binding compounds – biochemical, small-molecule microarray, 635/667 nm fluorescence, primary screen (AID 1151).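 Note: Shh protein binding to compounds spotted on small-molecule microarray slides; score combines spot fluorescence intensity with signal-to-noise across triplicate slides.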 As to conditions: 635 nm fluorescence, higher = more signal.

Calls of active or inactive are those of the source. Unless noted, the rule behind the calls is not given here.

Chain of Focal adhesion kinase 1 (Homo sapiens) (Q05397 whole entry, looked up): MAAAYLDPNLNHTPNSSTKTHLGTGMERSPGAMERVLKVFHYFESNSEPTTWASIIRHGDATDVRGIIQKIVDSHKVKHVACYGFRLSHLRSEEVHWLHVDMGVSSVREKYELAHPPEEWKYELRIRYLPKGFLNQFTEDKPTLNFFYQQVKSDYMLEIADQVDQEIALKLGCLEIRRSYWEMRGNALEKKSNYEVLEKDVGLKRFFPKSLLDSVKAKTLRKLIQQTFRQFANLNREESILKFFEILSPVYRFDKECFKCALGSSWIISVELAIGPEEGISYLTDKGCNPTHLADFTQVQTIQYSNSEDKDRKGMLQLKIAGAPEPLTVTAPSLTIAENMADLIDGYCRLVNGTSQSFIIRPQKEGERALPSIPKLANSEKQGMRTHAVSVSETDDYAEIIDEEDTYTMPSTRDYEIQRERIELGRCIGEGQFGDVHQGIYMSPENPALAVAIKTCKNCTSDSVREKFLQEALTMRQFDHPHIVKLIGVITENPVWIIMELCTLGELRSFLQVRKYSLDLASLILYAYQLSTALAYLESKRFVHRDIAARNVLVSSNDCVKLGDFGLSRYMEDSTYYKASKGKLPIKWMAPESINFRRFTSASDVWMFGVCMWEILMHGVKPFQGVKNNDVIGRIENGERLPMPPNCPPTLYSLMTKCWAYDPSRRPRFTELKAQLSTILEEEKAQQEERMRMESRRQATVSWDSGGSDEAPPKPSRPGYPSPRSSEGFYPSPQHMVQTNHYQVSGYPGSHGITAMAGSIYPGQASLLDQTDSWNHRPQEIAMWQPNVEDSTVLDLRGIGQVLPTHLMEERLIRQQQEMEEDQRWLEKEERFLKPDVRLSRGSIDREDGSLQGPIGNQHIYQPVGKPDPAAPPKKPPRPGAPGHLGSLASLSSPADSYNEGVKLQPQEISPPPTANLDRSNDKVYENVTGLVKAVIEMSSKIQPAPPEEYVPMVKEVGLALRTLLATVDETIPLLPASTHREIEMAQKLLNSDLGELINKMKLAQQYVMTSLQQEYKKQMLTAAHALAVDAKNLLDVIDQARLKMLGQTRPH
Chain of Torsin-1A (Homo sapiens) (O14656 whole entry, looked up): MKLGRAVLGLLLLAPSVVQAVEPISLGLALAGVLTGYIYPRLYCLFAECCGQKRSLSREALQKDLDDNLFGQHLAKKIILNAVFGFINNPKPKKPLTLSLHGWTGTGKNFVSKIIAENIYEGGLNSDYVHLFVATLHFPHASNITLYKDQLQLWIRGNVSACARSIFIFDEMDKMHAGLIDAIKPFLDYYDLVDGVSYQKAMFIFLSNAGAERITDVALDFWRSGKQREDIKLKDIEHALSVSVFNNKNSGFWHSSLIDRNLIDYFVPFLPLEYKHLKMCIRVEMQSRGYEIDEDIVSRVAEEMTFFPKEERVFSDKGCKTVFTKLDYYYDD
Chain of Follistatin (Homo sapiens) (P19883 whole entry, looked up): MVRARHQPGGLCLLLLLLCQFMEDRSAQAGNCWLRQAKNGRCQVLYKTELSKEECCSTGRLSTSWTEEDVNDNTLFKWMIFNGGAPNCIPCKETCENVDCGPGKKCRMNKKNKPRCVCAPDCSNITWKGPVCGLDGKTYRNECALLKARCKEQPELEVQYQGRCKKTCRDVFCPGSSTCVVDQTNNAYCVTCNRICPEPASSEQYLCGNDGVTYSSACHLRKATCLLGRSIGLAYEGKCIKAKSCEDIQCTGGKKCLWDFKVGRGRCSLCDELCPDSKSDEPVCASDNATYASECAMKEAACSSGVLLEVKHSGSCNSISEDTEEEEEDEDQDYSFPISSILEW

`C=CCC(OC(C)=O)[C@@H]1[C@@H](N(Cc2cccc3ccccc23)C(=O)c2ccc(C)cc2)c2cc(OCCCO)ccc2N1C(=O)Cc1ccc2ccccc2c1` (stereo not given in full): the composite z-score in [1] is -0.2; in [2], -0.0179; in [3] it was 0.358; in test [4], 0.535; in test [5] it was 0.142; in test [6], -0.0243. In addition, the composite z-score in test [8] is -0.136; in test [9] it was -0.0836; in test [11], 0.245; in [16] it was 0.652; in test [17], -0.101; in test [18] it was 0.125. Further, the composite z-score in test [19] was -0.564; in [20], -0.0314. Further, the z-score in [7] is 1.62; in test [10], -0.667 (inactive); in [12] it was -0.72 (inactive); in test [13], -0.234 (inactive); in test [14], 1.46 (inactive); in test [15], -0.0127 (inactive).
As to `[N-]=[N+]=NCc1ccccc1C[C@@]1(C(=O)NCCN2CCOCC2)N=C(c2ccc(OCCCO)cc2)O[C@@H]1c1ccccc1`, the composite z-score in test [1] was 1.42; in test [2] it was 1.18; in test [3], 0.444; in test [4], 0.947; in test [5], 1.23; in test [6], -0.426. Also, the composite z-score in [8] worked out at 0.573; in test [9], 0.639; in [11], 0.366; in [16], 1.11; in [17] it was 0.302; in test [18], 0.271. The results for the composite z-score in test [19] and in test [20] were 0.57 and 0.34, respectively. Also, the z-score in test [7] is 1.44; in test [10], -1.04 (inactive); in test [12] it was -3.38 (inactive); in test [13], 0.505 (inactive); in test [14] it was 2.72 (inactive); in [15] it was 0.847 (inactive).
Take `COc1cc2c(cc1OC)CN(C(=O)[C@@H]1[C@H]3C(=O)O[C@H](c4ccccc4)[C@H](c4ccccc4)N3[C@H](c3ccc(O)cc3)[C@@]13C(=O)Nc1ccc(C#CC4=CCCCC4)cc13)CC2`: the composite z-score came to 1.76 in test [1]; 1.19 in [2]; 0.453 in test [3]; 0.863 in test [4]; 1.08 in test [5]; 0.493 in [6]. The composite z-score stood at 1.46 in [8]; 1.06 in test [9]; 0.236 in test [11]; 1.03 in test [16]; 0.271 in test [17]; 0.335 in test [18]. Moreover, the composite z-score in test [19] stood at 0.794; in test [20] it was 1.07. Further, the z-score was -0.637 in [7]; -1.33 (inactive) in test [10]; -1.56 (inactive) in test [12]; -0.376 (inactive) in [13]; -0.375 (inactive) in test [14]; -0.493 (inactive) in [15].
With `C[C@H]1C2[C@H](Cc3ccccc3)NC(=O)[C@]23C(=O)N[C@@H](Cc2ccccc2)C(=O)N2CCC[C@H]2C(=O)NC/C=C/CC/C=C/C3[C@@H]2O[C@]12C` (stereo not given in full), the composite z-score was 0.196 in [1]; 0.965 in test [2]; -0.153 in [3]; 0.596 in test [4]; 0.925 in test [5]; 0.359 in [6]. Besides, the composite z-score in [8] is 0.754; in [9] it was 0.0255; in [11], 0.241; in [16], -0.423; in test [17] it was -0.0986; in test [18] it was -0.0723. In addition, the composite z-score worked out at 0.49 in test [19] and 0.975 in test [20]. The z-score in test [7] is 0.974; in test [10] it was 0.527 (inactive); in test [12], -2.38 (inactive); in test [13], -0.165 (inactive); in [14] it was 0.941 (inactive); in test [15], -0.688 (inactive).
Turning to `C=CCOC(=O)[C@H]1[C@@H]2C(=O)O[C@@H](c3ccccc3)[C@@H](c3ccccc3)N2[C@@H](c2ccc(OCCOC(=O)[C@@H]3C[C@@H]4C(=O)N[C@@H](Cc5ccccc5)C(=O)N4[C@@H]3c3ccc(O)cc3)cc2)[C@]12C(=O)Nc1ccc(I)cc12`, the composite z-score in test [1] is 1.15; in [2], 1.15; in test [3], 0.307; in [4], -0.0558; in test [5] it was 1.4; in test [6], 1.25. Besides, the composite z-score in [8] was 0.924; in test [9], 0.0495; in test [11], 0.305; in test [16] it was 0.387; in [17] it was 0.124; in [18], -0.305. Also, the composite z-score amounted to 0.237 in test [19] and 1.93 in test [20]. Further, the z-score is -1.28 in test [7]; -0.409 (inactive) in [10]; -0.268 (inactive) in test [12]; 0.0872 (inactive) in test [13]; 0.81 (inactive) in [14]; 0.695 (inactive) in test [15].

(Values after PubChem BioAssay.)
